Source: PubChem BioAssay (Broad Institute)
Shn3 inh set2 – reduction of Shn3 3'UTR firefly luciferase signal, primary screen, Schnurri-3 inhibitor project, cell-based, Clone20 osteoblasts, set 2. Clone20 osteoblast Shn3 3'UTR firefly luciferase, 24 h. inhibition, % at 12.5 µM. 0.52% of 360,000 active;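 active means mean inhibition of at least 75% with every replicate also reaching 75%; inconclusive means mean inhibition at least 75% but some replicate below; inactive means mean inhibition below 75%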;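 further: 0% = median of neutral control wells and 100% = pilot-screen positive control compound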
NSD2 inh – NSD2 histone methyltransferase inhibitors, primary screen, biochemical, AlphaScreen, single concentration, set 2. 0.54% of 310,000 active. Histone-lysine N-methyltransferase NSD2 (Homo sapiens), O96028. inhibition, % at 12.5 µM. AID 743445, 2014. NSD2 peptide methylation, 120 min; in the data active means inhibition above about 50%
EBV LMP1 NFkB – EBV LMP1-driven NF-kappaB luciferase reporter inhibitors, primary screen, cell-based, luminescence, single point | inhibition, % at 12.5 µM | 0.69% of 350,000 active | AID 504558, 2011 | LMP1-induced NF-kappaB luciferase reporter cells; in the data active means inhibition above about 41%; inconclusive means no clear call, values can overlap the other calls;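 further: 0% = neutral control wells and 100% = reference inhibitor control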
HIV Env fusion – inhibitors of HIV-1 Env-driven cell-cell fusion, primary screen, HeLa-JRFL effector, CEM21 target cells, luciferase | inhibition, % at 12.3 µM | 1.1% of 360,000 active | AID 651610, 2012;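 active means mean replicate inhibition score of at least 50 and every replicate individually at or above 50; inconclusive means only one of the two criteria met; inactive means mean below 50 and not all replicates reaching 50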;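 further: 0% = plate neutral controls and 100% = maraviroc near 300 nM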
N-glyco inh – increase of ERlucT glycosylation luciferase signal, primary screen, N-linked glycosylation inhibitor project, D54 ERlucT cells, luminescence, set 2; D54 ERlucT glycosylation luciferase reporter, 24 h; percent of 100 nM tunicamycin response; reporter increase, % at 12.5 µM; 0.23% of 360,000 active; AID 588692, 2011;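 active means mean luciferase reporter signal, scaled so untreated is 0 and the glycosylation-blocking control 100, at or above a set limit in every replicate; inconclusive means mean reaches the limit but not every replicate does; inactive means mean below the limit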;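 further: luciferase carries N-glycosylation sites so blocking glycosylation raises the light; 0% = median of neutral control wells and 100% = median of 100 nM tunicamycin wells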
PAX8 inh HTS – inhibitors of PAX8-driven TPO luciferase reporter, primary screen, RMG-I cells, single concentration | inhibition, % at 12.6 µM | SteadyGlo, 24 h | 1.2% of 360,000 active;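 active means mean replicate inhibition at least 60% with every replicate also reaching 60%; inconclusive means only one of the two criteria is met; inactive means mean below 60% and not all replicates reaching 60%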;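 further: luciferase light reporting Pax8 driven TPO promoter activity; plate controls were median of neutral control wells for no effect and mitoxantrone controls for full effect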
An asterisk follows results filed as active; ? = inconclusive; · = no result given; ! = not confirmed by another sample; [ ] = dose if it differs, or a comment. The list is not random: actives were taken first. Their share in the collection is about 2.8%.

SMILES | Shn3 inh set2 | NSD2 inh | EBV LMP1 NFkB | HIV Env fusion | N-glyco inh | PAX8 inh HTS
COc1ccc2c(-c3cc4ccc(OCc5ccc(F)cc5)cc4oc3=O)cc(=O)oc2c1 | 27 | 1 | -3 | -37 | 37* | 8
CCCNC(=O)N(C)C[C@H]1Oc2cc(C#CCC(C)C)ccc2S(=O)(=O)N([C@@H](C)CO)C[C@@H]1C | · | · | · | -6[16.7 µM] | · | ·
CC(C)NC(=O)N(C)C[C@@H]1Oc2ccc(NC(=O)CCCCCC(=O)Nc3ccccc3N)cc2C(=O)N([C@@H](C)CO)C[C@@H]1C | · | · | · | -14[16.7 µM] | · | ·
COCCNC(=O)C[C@H]1C=C[C@H](NC(=O)NC2CCCCC2)[C@H](CO)O1 | · | · | · | -1[16.7 µM] | · | -14
C[C@@H]1CCCCO[C@@H](CN(C)Cc2ccc(Cl)c(Cl)c2)[C@H](C)CN([C@@H](C)CO)C(=O)c2cc(NC(=O)Nc3ccc(F)cc3)ccc2O1 | · | · | · | 31[16.7 µM] | · | 67*
CCCC(=O)Nc1ccc2c(c1)C(=O)N(C)[C@H]1CC[C@H](CC(=O)NCCc3ccncc3)O[C@@H]1CO2 | · | · | · | -2[16.7 µM] | · | -1
O=C(c1cc2nc(-c3ccc(F)cc3)cc(C(F)(F)F)n2n1)N1CCCCC1c1cccnc1 (stereo not given) | 90* | · | 5 | 7 | -3 | 37
CCCCCCNC(=O)O[C@H]1Cn2c(=O)ccc(=O)n2[C@@H]2CN(S(=O)(=O)c3ccc(C)cc3)C[C@]12O | 91* | · | 8 | 6 | 7 | 77*
CCCNC(=O)N1[C@H](CO)[C@@H](c2ccccc2)[C@@H]1CNC(=O)c1ccc(F)cc1 | · | · | · | · | · | 7
COc1ccc(S(=O)(=O)Nc2ccc3c(c2)C(=O)N([C@@H](C)CO)C[C@@H](C)[C@@H](CN(C)S(=O)(=O)c2ccc(Cl)cc2)OCCCC[C@@H](C)O3)cc1 | · | · | · | -29[16.7 µM] | · | 69*
Clc1ccc(CSc2nnc(Cn3cnc4ccccc43)o2)cc1 | 52 | · | 9 | 87* | -2 | 33
COC(=O)N1C(=O)[C@@](c2ccsc2)(C(C)C)N1C(=O)OC | · | -4 | · | · | · | ·
Cc1ccc(/C=C2\CCOC2=O)cc1 | 7 | -1 | 9 | -13 | 2 | -24
O=C1C=C(Nc2ccccc2)C(=O)c2ccccc21 | -67 | · | -23 | · | -14 | ·
C[C@@H]1CN([C@H](C)CO)C(=O)c2cc(NC(=O)Nc3ccc(C(F)(F)F)cc3)ccc2O[C@@H](C)CCCCO[C@H]1CN(C)S(=O)(=O)c1ccc(Cl)cc1 | · | · | · | 4[16.7 µM] | · | 88*
O=C(C1CC1)N1[C@H](CO)[C@@H]2c3ccccc3N(S(=O)(=O)c3ccc(F)cc3)C[C@@H]21 | · | · | · | · | · | -3
C[C@@H]1CN([C@H](C)CO)C(=O)c2cc(NC(=O)Nc3ccc(F)cc3)ccc2O[C@@H](C)CCCCO[C@H]1CN(C)S(=O)(=O)c1cccs1 | 36 | · | 5 | 17 | -6 | 68*!
CCCNC(=O)C[C@@H]1CC[C@@H]2[C@H](COC[C@H](O)CN2C(=O)c2cccnc2)O1 | · | · | · | -9[16.7 µM] | · | -19
Cn1c2c(c(=O)n(C)c1=O)C(C(F)(F)F)(C(F)(F)F)N=C(c1ccc(Cl)cc1)N2 | 81* | 0 | 7 | · | -10 | ·
OC[C@H]1OC(O)[C@H](O)[C@@H](O)[C@H]1O (stereo not given in full) | -1 | · | 56* | -12 | 2 | -5
Cc1cc(Cl)ccc1C(=O)C1CCCN(C(=O)c2cscn2)C1 (stereo not given) | -11 | -3 | 3 | 16 | -1 | 2
CCc1cc2c(NCC(=O)O)ncnc2s1 | -10 | -1 | -9 | · | 3 | ·
Cc1ccc(S(=O)(=O)Nc2ccc3c(c2)C(=O)N([C@@H](C)CO)C[C@H](C)[C@@H](CN(C)Cc2ccc4c(c2)OCO4)OCCCC[C@H](C)O3)cc1 | · | · | · | -8[16.7 µM] | · | 43
CCC(=O)N1[C@@H]2c3ccc(-c4ccccc4)c(=O)n3C[C@@H]2[C@@H](CO)[C@@H]1C(=O)N1CCCCC1 | · | · | · | · | · | -5
C[C@@H]1CN([C@H](C)CO)C(=O)Cc2cc(NC(=O)CCC(F)(F)F)ccc2O[C@H]1CN(C)Cc1ccc(C(=O)Nc2ccccc2N)cc1 | · | · | · | · | · | 17
SMILES | Shn3 inh set2 | NSD2 inh | EBV LMP1 NFkB | HIV Env fusion | N-glyco inh | PAX8 inh HTS
Nc1cc(=O)[nH]c(SCCSc2ccc(F)cc2)n1 | -15 | -4 | 6 | 66* | 0 | -25
CCN1[C@@H]2c3ccc(C4=CCCC4)c(=O)n3C[C@H]1[C@H](CO)[C@H]2C(=O)N[C@@H](C)c1ccccc1 | · | · | · | · | · | -7
C[C@@H]1CN([C@@H](C)CO)C(=O)c2cc(NC(=O)CCCN(C)C)ccc2O[C@@H](C)CCCCO[C@H]1CN(C)Cc1ccccc1 | · | · | · | -2[16.7 µM] | · | -16
Cc1n[nH]c(C)c1-c1nc2ccccc2[nH]1 | 4 | -2 | 8 | · | 1 | ·
COc1ccc(C(=O)OCC(=O)c2c[nH]c3ccccc23)cc1OC | -37 | -2 | 67* | -8 | -3 | -27
O=C(NCC(=O)N(Cc1cccs1)C(C(=O)NC1CCCCC1)c1ccco1)c1ccco1 (stereo not given) | 13 | 3 | -3 | · | -3 | ·
O=C(NCc1cccc(Cl)c1)c1cc(COc2ccc3ncccc3c2)on1 | ? | 1 | 8 | 36 | -8 | -20
O=C(O)c1cc(=O)c2c(OCC(O)COc3cccc4oc(C(=O)O)cc(=O)c34)cccc2o1 | -20 | · | 76* | 10 | ? | 7
CCC(C)NC(=O)c1nc2c(nnn2Cc2ccccc2Cl)c(=O)[nH]1 (stereo not given) | -20 | 2 | 8 | 3 | 0 | -2
Cc1ccc(S(=O)(=O)N(C)C[C@H]2Oc3ccc(NS(=O)(=O)c4ccccc4)cc3C(=O)N([C@H](C)CO)C[C@@H]2C)cc1 | · | · | · | 8[16.7 µM] | · | ·
CCC(=O)N(C)C[C@@H]1Oc2cc(C3=CCCC3)ccc2S(=O)(=O)N([C@@H](C)CO)C[C@@H]1C | · | · | · | -11[16.7 µM] | · | ·
CC(CCc1ccccc1)NC(=O)c1ccc(NC(=O)c2ccccc2)cc1 (stereo not given) | 58 | 2 | -6 | 16 | 26* | 15
CCN1CCN(Cc2ccc(NC(=O)c3cc(NC(=O)c4cc5cccc(OC)c5o4)cc(OC)c3)cc2C(F)(F)F)CC1 | 99* | · | -103 | 23 | -21 | 90*!
O=C(CSc1nnc(-c2cccc(S(=O)(=O)N3CCOCC3)c2)n1C1CCCCCC1)NCc1ccccc1 | 12 | 0 | 47* | -20 | -4 | ·
C[C@H](CO)N1C[C@H](C)[C@H](CN(C)C(=O)c2cccc(F)c2)Oc2ncc(-c3ccncc3)cc2C1=O | · | · | · | -3[16.7 µM] | · | ·
C[C@@H]1CCCCO[C@@H](CN(C)S(=O)(=O)c2ccc(Cl)cc2)[C@H](C)CN([C@H](C)CO)C(=O)c2cc(NS(=O)(=O)c3ccc(F)cc3)ccc2O1 | · | · | · | 25[16.7 µM] | · | 81*
Cc1cc(C)c(C#N)c(SCc2nnc(-c3ccccc3)o2)n1 | 60 | -4 | 59* | -97 | -18 | 17
O=C(c1ccc(Cl)cc1)C(CN1CCCC1)c1ccccc1 (stereo not given) | -1 | 2 | 46* | -412 | -12 | 48
